Measurements published in PubChem BioAssay AID371 (SRMLSC, 2006).
Hit rate of the full screen: of about 3,300 compounds, about 280 (8.5%) were called active. The sample holds actives, similar compounds and a random draw of the others, so the mix is not that of the screen. A number with no mark means an inactive call.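 Rule for the calls: active = mean growth inhibition over the two runs of 50% or more; inactive = mean growth inhibition under 50%.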

test: A549 NSCLC cell proliferation inhibitors – ATP luminescence, human non-small cell lung line, primary screen (AID 371); settings: at 10 µM, hits give high values;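 note: compound exposure lasted 72 h before the ATP read; 0% = untreated cell signal and 100% = no luminescence left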

Row | Compound | growth inhibition
1 | c1ccc(Cn2ccnc2)cc1 | 8.97%
2 | O=C(O)CCCc1ccc(N(CCCl)CCCl)cc1 | 50.8% (active)
3 | CCOc1ccccc1-n1c(O)c(C=Nc2ccc(N(CC)CC)cc2)c(=O)[nH]c1=O | 45.4%
4 | CC(C)[C@H]1C(=O)N2CCC[C@H]2[C@]2(O)O[C@](NC(=O)[C@@H]3C=C4c5cccc6[nH]cc(c56)C[C@H]4N(C)C3)(C(C)C)C(=O)N12 | 37.3%
5 | O=c1[nH]c(=O)n(CCc2ccccc2)c(O)c1C=NCCCn1ccnc1 | -3.73%
6 | O=C1c2ccccc2C(=O)N1Cc1nc2ccccc2c(=O)n1-c1cccnc1 | -0.22%
7 | O=c1c(C=NCCN2CCNCC2)c(O)n(C2CCCCC2)c(=O)n1C1CCCCC1 | 82.3% (active)
8 | CC(C)[C@@]1(NC(=O)[C@@H]2C=C3c4cccc5[nH]cc(c45)C[C@H]3N(C)C2)O[C@@]2(O)[C@@H]3CCCN3C(=O)[C@H](Cc3ccccc3)N2C1=O | 35.2%
9 | CC1(C)NCCN2C(=O)CSC21 (centres undefined) | -1.76%
10 | CC(=O)C1(c2ccccc2)CCNCC1 | 2.01%
11 | CCCCCCn1c(O)c(C=NCCN2CCCCC2)c(=O)[nH]c1=O | -5.08%
12 | CCCC12CN3CN(C1)CC(CCC)(C3)C2O (centres undefined) | -0.83%
13 | CCCN(CC#CCO)CCC | 0.1%
14 | CN1CCC(OC(=O)C2c3ccccc3Oc3ccccc32)CC1 | 13%
15 | COCCOC(=O)c1c(N)n(Cc2ccco2)c2nc3ccccc3nc12 | 12.9%
16 | COc1ccc(Cn2c(O)c(C=NCCCn3ccnc3)c(=O)[nH]c2=O)cc1 | -7.41%
17 | Clc1ccc(COC(Cn2ccnc2)c2ccc(Cl)cc2Cl)cc1 (centres undefined) | 91.6% (active)
18 | CCCCCCn1c(O)c(C=Nc2c(C)n(C)n(-c3ccccc3)c2=O)c(=O)[nH]c1=O | 6.23%
19 | CNCCc1nc(N)n[nH]1 | 1.61%
20 | Cn1c(O)c(C(=O)c2ccccc2Cl)c(=O)n(C)c1=O | 2.11%

Row | Compound | growth inhibition
21 | Cc1c(N=Cc2c(O)n(Cc3ccco3)c(=O)[nH]c2=O)c(=O)n(-c2ccccc2)n1C | -0.44%
22 | CC1CCC(C(C)C)C(OP(N)(=O)c2ccccc2)C1 (centres undefined) | 16.9%
23 | Cc1c(N=Cc2c(O)n(CCc3ccccc3)c(=O)[nH]c2=O)c(=O)n(-c2ccccc2)n1C | 79.2% (active)
24 | CC(C)OC(=O)c1c(N)n(Cc2ccco2)c2nc3ccccc3nc12 | 18.6%
25 | Clc1ccc(CSC(Cn2ccnc2)c2ccc(Cl)cc2Cl)cc1 (centres undefined) | 93.2% (active)
26 | COc1cc2[nH]c(=O)n(-c3cccc(Cl)c3)c(=O)c2cc1OC | 3.67%
27 | O=C(CCCN1CCC2(CC1)C(=O)NCN2c1ccccc1)c1ccc(F)cc1 | 54.1% (active)
28 | OC(c1ccc(F)cc1)C(c1ccccc1)N1CCOCC1 (centres undefined) | 7.16%
29 | Cn1c(O)c(C=NCCCNC2CCCCC2)c(=O)n(C)c1=O | 0.52%
30 | O=c1[nH]c(=O)n(Cc2ccccc2)c(O)c1C=NCCN1CCOCC1 | -6.38%
31 | OC1(c2ccc(F)cc2)CCNC1 (centres undefined) | -3.04%
32 | Nc1c(C(=O)NCc2ccco2)c2nc3ccccc3nc2n1CCN1CCCCC1 | 91.8% (active)
33 | CCOC(C(=O)OCC(O)CN(CC)CC)(c1ccccc1)c1ccccc1 (centres undefined) | 15.7%
34 | O=C1C2CCN(CC2)[C@@H]1Cc1ccc2ccccc2c1O | 7.73%
35 | COCC(C)OC(=O)c1c(N)n(Cc2ccco2)c2nc3ccccc3nc12 (centres undefined) | 14%
36 | O=c1[nH]c(=O)n(Cc2ccco2)c(O)c1C=NCCN1CCOCC1 | 0.93%
37 | CCCCNC(=O)Nc1ccc(C(O)(C(=O)OC)C(F)(F)F)cc1 (centres undefined) | -4.53%
38 | CC(C)[C@@]1(NC(=O)[C@@H]2C[C@@H]3c4cccc5[nH]cc(c45)C[C@H]3N(C)C2)O[C@@]2(O)[C@@H]3CCCN3C(=O)[C@H](Cc3ccccc3)N2C1=O | 85.1% (active)
39 | CCCCOCCCn1c(N)c(C(=O)OCCOC)c2nc3ccccc3nc21 | 23.4%
40 | CCOCCN1CCC(OC(C)=O)C(C)C1 (centres undefined) | 1.45%

Row | Compound | growth inhibition
41 | C=CCn1c(O)c(C=NCCN(C)C)c(=O)[nH]c1=O | 2.68%
42 | CN(C)CCOC(=O)c1cn(Cc2ccccc2)c2ccccc12 | 61.2% (active)
43 | Clc1ccc(COC(Cn2ccnc2)c2ccc(Cl)cc2Cl)c(Cl)c1 (centres undefined) | 92.5% (active)
44 | CCCCNC(=O)Nc1ccc(C(O)(C(=O)OCC)C(F)(F)F)cc1 (centres undefined) | -3.41%
45 | O=C(c1ccco1)C12CN3CN(CN(C3)C1)C2 | -3.02%
46 | Cc1c(N=Cc2c(O)n(CCc3ccc(F)cc3)c(=O)[nH]c2=O)c(=O)n(-c2ccccc2)n1C | 12.3%
47 | C=CCC1(CN2CCCCCC2=O)C(=O)NC(=O)NC1=O | 2.99%
48 | O=c1[nH]c(=O)n(-c2cccc(Cl)c2)c(O)c1C=NCCN1CCCCC1 | 4.68%
49 | Nc1c(C(=O)NCc2ccco2)c2nc3ccccc3nc2n1Cc1ccc(F)cc1 | 86.7% (active)
50 | CCCCOCCCn1c(N)c(C(=O)OC(C)COC)c2nc3ccccc3nc21 (centres undefined) | 36.6%
51 | CCOc1ccc(-n2c(O)c(C=Nc3ccc(N(CC)CC)cc3)c(=O)[nH]c2=O)cc1 | 9.98%
52 | CC(C)(C)OC(=O)c1c(N)n(Cc2ccco2)c2nc3ccccc3nc12 | 56.9% (active)
53 | CCOc1ccc(Cc2c(O)[nH]c(=O)[nH]c2=O)cc1 | -5.3%
54 | CCOc1ccccc1-n1c(O)c(C=Nc2c(C)n(C)n(-c3ccccc3)c2=O)c(=O)[nH]c1=O | 0.12%
55 | CC(=O)OC1(c2ccc(C)cc2)CN2CCC1c1ccccc12 (centres undefined) | 6.24%
56 | CCCCCCn1c(O)c(C(C)=NC)c(=O)[nH]c1=O | 8.94%
57 | O=c1[nH]c(=O)n(Cc2ccccc2)c(O)c1C=NCCN1CCNCC1 | 4.69%
58 | C=CCn1c(O)c(C=Nc2ccc(N(CC)CC)cc2)c(=O)[nH]c1=O | 4.7%
59 | O=c1[nH]c(=O)n(CCc2ccccc2)c(O)c1C=NCCN1CCNCC1 | -7.13%
